# Assay results as given in PubChem BioAssay (NCI).
# About 83,000 compounds went through this panel and 20% of them were active in at least one assay; those are over-represented in the sample as a whole.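 How to read the values: 0–100, growth inhibition (40 = 60% inhibited); 0, no net growth; -100 to 0, cell death (-40 = 40% of starting cells died; -100 = all dead).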 Unmarked numbers belong to inactive results. Calls of active or inactive are those of the source.
# Tested on: A498 renal
# Experiment: NCI-60 one-dose screen, 48 h (100 = growth as untreated, 0 = no growth, -100 = all killed)
# Settings: 10 µM unless noted
# Method: Growth inhibition of the A498 human tumor cell line is measured as a screen for anti-cancer activity. Cells are grown in 96 well plates and exposed to the test compound for 48 hours. Compounds are tested at a single concentration, which is 10^-5 M for most compounds. The reported endpoint is percent growth (GI% or GIPRCNT), where numbers from 0 - 100% represent growth inhibition, and numbers from -100% - 0 represent cell death. For example, a value of 40 represents 60% growth inhibition. A value of 0 means no net growth occurred over the course of the experiment. A value of -40 indicates 40% of cells at the beginning of the experiment died by the end of the experiment. A value of -100 means all cells are dead at the end of the experiment.
# NCI-60 Human Tumor Cell Lines Screen was performed using the standard one-dose NCI protocol, which is described in more detail at https://dtp.cancer.gov/discovery_development/nci-60/default.htm.
# Compounds with GIPRCNT values below 10 were considered active. Activity score was based on GIPRCNT using the following formula: […]
# Score is 0 for GIPRCNT values of 100 or above, 50 for GIPRCNT values of 0, and 100 for GIPRCNT values of -100.
row,SMILES,growth
1,Brc1ccc(Oc2ccc(Nc3ncnc4onc(-c5ccccc5)c34)cc2)cc1,82.4%
2,O=c1cc(NC2CCN(CCCc3ccccc3)CC2)c2cc(Cl)ccc2o1,-19% (active)
3,Oc1[nH]c2ccccc2c1N=Nc1nnc2n1N=C(c1ccccc1)CS2,92.9%
4,O=C(Nc1ccc(Br)cc1F)c1cc(I)ccc1O,-40.9% (active)
5,COc1ccccc1C(=O)O/N=C(\N)Cc1cccc2ccccc12,95.1%
6,COc1cccc2cc(N(C)c3nc(C)nc4ccsc34)ccc12,-9.74% (active)
7,COc1cccc(C(=O)NC(c2ccc(C)cc2)c2cc(Cl)c3cccnc3c2O)c1 (stereo not given),23.1%
8,Cn1c(C(=O)c2cccc3ccccc23)nc2ccccc21,36.3%
9,COc1ccc(Cn2c(Br)c3c(c2-c2cc(OC)c(OC)c(OC)c2)CCc2sc(NC(C)=O)nc2-3)cc1,21.5%
10,OCCNc1nc(Nc2ccc(C3=NN(c4cc(Cl)cc(Cl)c4)C(c4ccc(C(F)(F)F)cc4)C3)cc2)nc(N2CCOCC2)n1 (stereo not given),82.4%
11,COc1ccc(C(O)(CCC(C)C)C(CN2CCOCC2)c2ccc(Cl)cc2)cc1 (stereo not given),110%
12,O=C(NCCCN1CCC(N2CCCCC2)CC1)C1=Cc2cc(Br)ccc2OC1,52.7%
13,CC1CCCCN1CCCNC(=O)c1ccc2c(c1)sc1nc(-c3ccc(F)cc3)cn12 (stereo not given),83.7%
14,COc1ccc(Cn2cc(Cn3cc(C=C4C(=O)NC(=O)NC4=O)c4ccccc43)nn2)cc1,22.2%
15,O=C(Nc1ccc(Cl)cc1F)c1cc(F)ccc1O,-55.6% (active)
16,CC1=C(C(=O)OCC2CCN(C(=O)OC(C)(C)C)CC2)[C@H](c2cccc(C#N)c2)C2=C(CC(C)(C)CC2=O)N1,68.3%
17,COc1ccc(/C=C2\NC(=O)NC2=O)cc1O,91.2%
18,CCOC(=O)C(CC(=O)O)=C(C(=O)OCC)C(=O)OCC,104%
19,Fc1cccc(COc2ccc(Nc3ncnc4onc(-c5ccccc5)c34)cc2)c1,-22.4% (active)
20,Cc1nn(-c2nc3ccccc3[nH]2)c2c1C(c1ccc(OCC(N)=O)cc1)CC(=O)N2 (stereo not given),79.1%

row,SMILES,growth
1,COC(=O)[C@H](NC(=O)C1(C)CCC[C@]2(C)[C@H]3C[C@H]4C(C(C)C)=C[C@]3(CC[C@@H]12)[C@@H]1C(=O)CCC(=O)[C@@H]14)C(C)C (stereo not given in full),110%
2,C#CCn1cc(C=C2C(=O)NC(=O)NC2=O)c2cc(Cl)ccc21,-53.3% (active)
3,O=C(NC1CCN(Cc2ccccc2)CC1)c1cc2nc(-c3ccc(Cl)s3)cc(C(F)(F)F)n2n1,98.6%
4,O=[N+]([O-])c1cc2c(ccc3occc32)o1,-5.92% (active)
5,COc1ccc(CCN2C(=O)CCSC2=S)cc1,82.9%
6,COC(=O)c1ccc(NC(=O)CSc2nc3ccccc3c(=O)n2-c2ccccc2)cc1,96.7%
7,O=NN(Cc1cccnc1)C(=O)NC1CCCCC1,103%
8,Cc1ccc2cc3c(N)c4c(C)ccc(C)c4nc3nc2c1,41.9%
9,Cc1ccc(C)c(-c2csc(Nc3ccc(C)c(C)c3)n2)c1,65.7%
10,O=C(c1nc2ccccc2[nH]1)C1C(c2cccc([N+](=O)[O-])c2)C2CC3CCCCC3N2[C@@]12C(=O)Nc1cc(Cl)ccc12 (stereo not given in full),-1.86% (active)
11,O=C1CCC(N2C(=O)c3cccc(NCCCCCCOc4ccc(Nc5nccc(Nc6ccccc6)n5)cc4)c3C2=O)C(=O)N1 (stereo not given),74.6%
12,O=C(/C=C/c1cccc(Cl)c1)OCc1ccc2cc1OCC#C/C=C\C#CCO2,76.7%
13,CC1=CCC(OC(=O)C(C)(C)CCC(O)(C(=O)OC2(C(C)C)CCC3(C)OC3C2)C(C)C)(C(C)C)CC1 (stereo not given),-83.1% (active)
14,COc1cc(C(=O)Nc2ccc(-c3nc4ccccc4[nH]3)cc2)cc(OC)c1OC,37.6%
15,COc1ccc(Cn2cc(Cn3c(=O)c(-c4nc5ccccc5[nH]4)cc4ccccc43)nn2)c(OC)c1OC,-27.4% (active)
16,CCCCCCc1cc2cc(-c3nc4ccccc4[nH]3)c(=Nc3ccccc3C)oc2cc1O,79.7%
17,O=C(/C=C/c1ccccc1)c1ccc(Nc2nc(NCCO)nc(Nc3ccc(Cl)cc3)n2)cc1,88.9%
18,COc1cc(/C=C2\CN(C)C/C(=C\c3cc(CN4CCCC4)c(O)c(OC)c3)C2=O)cc(CN2CCCC2)c1O,98.2%
19,O=c1oc2ccc(Br)cc2c(=O)n1-c1ccc(I)cc1F,-70.2% (active)
20,COc1ccc(/C=C/C(=O)c2c(C)nc3ccccc3c2/C=C/c2ccccc2)c(OC)c1,97.3%
